Reference: PubChem BioAssay (NCI)
The panel holds about 83,000 compounds, 20% with a hit somewhere; the sample as a whole holds those more often.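 Growth was measured after 48 h exposure to one concentration of compound in 96-well plates. Values under 10 count as active.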 Values without a mark were called inactive. The source made the active and inactive calls.

Columns and labels:
Test in all cases: NCI-60 one-dose screen, 48 h (100 = growth as untreated, 0 = no growth, -100 = all killed)
Conditions in all cases: 10 µM unless noted
EKVX NSCLC = test system: EKVX NSCLC
SN12C renal = test system: SN12C renal
UO-31 renal = test system: UO-31 renal
TK-10 renal = test system: TK-10 renal
ACHN renal = test system: ACHN renal
CAKI-1 renal = test system: CAKI-1 renal
A498 renal = test system: A498 renal
CCRF-CEM leukemia = test system: CCRF-CEM leukemia
MOLT-4 leukemia = test system: MOLT-4 leukemia

Compound | growth (EKVX NSCLC) | growth (SN12C renal) | growth (UO-31 renal) | growth (TK-10 renal) | growth (ACHN renal) | growth (CAKI-1 renal) | growth (A498 renal) | growth (CCRF-CEM leukemia) | growth (MOLT-4 leukemia)
Cc1cc(C)c2[nH]c(=O)c(C(c3nnnn3Cc3ccc4c(c3)OCO4)N3CCN(C)CC3)cc2c1 (stereo not drawn) | 106% | 108% | 103% | 115% | 106% | 97.7% | 102% | 119% | 82.3%
COc1ccc(-c2cc(C)nc3[nH]c(=O)sc23)cc1 | 89.5% | 43.2% | 3.27% (active) | 17.1% | 31.9% | 40.5% | 6.1% (active) | 81.5% | 86.8%
C[C@@H]1[C@H]2C[C@@H](C[C@H]1NCc1nc3ccccc3n1C1CCCCCC1)C2(C)C | 68.3% | 39.8% | 44.4% | 90.8% | 59.5% | 55.5% | 88.9% | 58% | 33.6%
COc1ccc(C(=O)/C=C/c2ccc3c(c2)OCCO3)cc1S(N)(=O)=O | 84.8% | 68.6% | 48.5% | 95.6% | 69.6% | 85.6% | 109% | 91% | 37.4%
COc1cc(CNC(=O)[C@]23CCC(C)(C)CC2C2=CCC4[C@@]5(C)CCC(OC(C)=O)C(C)(C)C5CC[C@@]4(C)[C@]2(C)CC3)ccc1OCc1cn(-c2ccc(Cl)cc2Cl)nn1 (stereo partly drawn) | 86.5% | 94.1% | 80.2% | 134% | 101% | 77.9% | 146% | 98.2% | 104%
Cc1nc(N)ncc1-c1ccc2ncnc(N3CCc4cc(F)c(Cl)cc43)c2c1 | 20.3% | 54.9% | 27.6% | 5.99% (active) | 27.2% | 14.1% | 25.3% | 77.8% | 11.1%
NS(=O)(=O)c1cccc(Nc2nc(SCC(=O)c3ccc(F)cc3)nc3ccccc23)c1 | 28% | 15.8% | 17.9% | 44.6% | 25.9% | – | 71.1% | 1.38% (active) | 2.93% (active)
Nc1nc2cc(-c3ccc4ncnc(NCc5ccccc5)c4c3)ccc2o1 | 0.598% (active) | -33.7% (active) | -73.4% (active) | -28.5% (active) | -62.4% (active) | -24.9% (active) | 41.6% | 29.6% | -20.1% (active)
CC(C)CN1C(=O)/C(=C\C(=O)c2cc3ccccc3oc2=O)c2ccccc21 | 94.7% | 89.9% | 52.1% | 98.2% | 30.6% | 81.2% | 149% | 37.2% | 40%
Nc1cc2ccccc2c(=O)n1NC(=O)c1ccc(Br)cc1 | 83.2% | 95.5% | 74.9% | 116% | 104% | 83.8% | 189% | 86.4% | 90.8%
CN1CCc2c(sc3ncnc(N/N=C/c4cccc(Cl)c4Cl)c23)C1 | 67.4% | 10.3% | 42.6% | 72.7% | -39.1% (active) | 79.4% | 114% | 4.9% (active) | 6.34% (active)
N#CC1=C(c2cccs2)Nc2c(c(-c3ccccc3)nn2-c2ccccc2)C12C(=O)Nc1ccccc12 (stereo not drawn) | 14.8% | 55.3% | 18.2% | 18.1% | -26.9% (active) | 63.4% | -14.9% (active) | 6.02% (active) | 15%
Cc1ccc(/C=C/C(=O)c2ccc(S(=O)(=O)NCCNc3nc(N(C)C)nc(N4CCOCC4)n3)cc2)cc1 | 82.6% | 86.4% | 73.2% | 112% | 101% | 64.6% | 96% | 52.1% | 13.5%
CC[C@]12C=CCN3CC[C@@]4(c5ccc(OC)cc5N(C)[C@H]4[C@@](O)(C(=O)OC)[C@@H]1OC(=O)CCCC[P+](c1ccc(F)cc1)(c1ccc(F)cc1)c1ccc(F)cc1)[C@@H]32 | 53% | 10.6% | 85.9% | 70.2% | 103% | – | 99.2% | 19.9% | 29.1%
O=C(CSc1nnc(-c2ccc(-c3nc4ccc(Cl)cc4[nH]3)cc2)o1)Nc1ccccc1 | 21.1% | 4.03% (active) | 60.6% | 114% | -56.4% (active) | -33.5% (active) | 130% | 41.5% | 10.7%
